# High-throughput results from PubChem BioAssay.
# Tau fluor cs: counter-screen for tau fibril formation inhibitors; tau K18 P301L Alexa594 fluorescence, heparin fibrillization; Potency, µM (doses to about 57.7 µM); 280,000 tested, 0.93% active; AID 1463; further: nearly all actives have a fitted effect of over 55% in size
#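 Human K18 P301L tau (15 uM unlabeled plus 0.24 uM Alexa 594-labeled, final) in 100 mM sodium acetate pH 7 was mixed with compound and 20 uM heparin and incubated 6 hr at 37 C.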
# TRb-SRC2 inh: inhibitors of human thyroid hormone receptor beta-SRC2 interaction. P10828. TRbeta-SRC2 peptide binding, fluorescence polarization; receptor liganded with 1 µM T3. Potency, µM (titrated, usually from 106 µM), actives largely listed as inhibitors. 280,000 tested, 0.065% active; further: nearly all actives have a fitted effect of over 50% in size
#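 Quantitative HTS by FP: 0.6 uM TRb LBD, 20 nM labeled SRC2 20-mer, 1 uM T3, 5% DMSO; 5 hr ambient incubation; % activity per concentration and potencies from concentration series.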
# TR SRC2 fluor cs: alters Texas Red total fluorescence, flagging assay interference | TRb/SRC2 Texas Red total fluorescence interference | AID 1479 | Potency, µM (doses to about 106 µM) | 280,000 tested, 0.29% active; active means well fitted curve in either direction with a large enough effect; inconclusive means small, poorly fitted or top-dose-only effect
#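 Human TRb ligand-binding domain at 0.6 uM with 20 nM Texas Red SRC2 peptide in Tris buffer containing 1 uM T3 and 5% DMSO, incubated with compound 5 h at ambient temperature. Total fluorescence (555/632 nm) calculated as parallel + 2 × perpendicular.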
# Tau fibril ThT: blocks human tau fibril formation measured by thioflavin T | 270,000 tested, 2.1% active | recombinant tau K18 P301L (four-repeat tau fragment), heparin-induced fibrillization, ThT fluorescence | Potency, µM (top dose mostly 57.4 µM), hits mostly inhibitors; further: nearly all actives have a fitted effect of over 55% in size
# Target sequence (P10636 561-689 P618L limits assumed): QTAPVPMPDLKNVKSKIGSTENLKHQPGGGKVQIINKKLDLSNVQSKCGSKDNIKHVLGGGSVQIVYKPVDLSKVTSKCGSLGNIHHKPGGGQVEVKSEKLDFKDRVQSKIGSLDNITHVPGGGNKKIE
#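 Heparin-induced (20 uM) aggregation of recombinant human K18 P301L tau, 15 uM unlabeled with 0.24 uM labeled, pH 7 acetate buffer, 6 hr at 37 C with compound. Fibrils quantified by 30 uM ThT fluorescence after 1 hr ambient incubation.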
# Tau fibril FP: tau fibrillization inhibition (FP); K18 P301L tau heparin fibrillization, Alexa594 FP, 6 h; Potency, µM (titrated, usually from 57.7 µM), usual class: inhibitors; 280,000 tested, 0.39% active; AID 1468; further: nearly all actives have a fitted effect of over 55% in size
#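 Human K18 P301L fragment (15 uM unlabeled plus 0.24 uM Alexa 594-labeled) in 100 mM sodium acetate pH 7 with compound, aggregation induced by 20 uM heparin for 6 hr at 37 C. ThT (30 uM) added for 1 hr, then Alexa 594 FP read.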
# GoLoco inh red: blocks human Gai1 binding to RGS12 GoLoco peptide, red readout | Potency, µM (titrated, usually from 61.6 µM), hits mostly inhibitors | Gai1:RGS12 GoLoco peptide FP, rhodamine, 10 min | P63096 | 230,000 tested, 0.44% active; active means well fitted inhibition curve with a large enough effect, not every such curve was filed as active; inactive means no such curve, though single readings can be large or run the other way; further: nearly all actives have a fitted effect of over 30% in size
# Target sequence (P63096 whole entry, looked up): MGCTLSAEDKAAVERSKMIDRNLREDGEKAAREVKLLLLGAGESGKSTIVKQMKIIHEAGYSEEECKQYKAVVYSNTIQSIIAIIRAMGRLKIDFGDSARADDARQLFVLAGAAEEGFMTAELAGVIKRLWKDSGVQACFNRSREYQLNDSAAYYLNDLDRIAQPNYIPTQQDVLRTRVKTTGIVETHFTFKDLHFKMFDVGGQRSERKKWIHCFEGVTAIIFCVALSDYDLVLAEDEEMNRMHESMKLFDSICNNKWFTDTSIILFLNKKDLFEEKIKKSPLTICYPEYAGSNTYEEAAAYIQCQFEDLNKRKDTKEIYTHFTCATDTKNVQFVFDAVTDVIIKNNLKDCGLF
# A number is an active result; i = inactive; ? = inconclusive; nt = no result shown; [ ] = another dose, or the depositor's remark. In the library only some 3.1% were active in any assay of this set; here they are far more common. Unless noted, the call rests on the fitted dose curve; in most records, active means well fitted curve in the direction sought with a large enough effect; inconclusive means small, poorly fitted or top-dose-only effect, or another doubt; inactive means no such curve, though single readings can be large; an effect the other way counts as inactive or inconclusive.
SMILES,Tau fluor cs,TRb-SRC2 inh,TR SRC2 fluor cs,Tau fibril ThT,Tau fibril FP,GoLoco inh red
CC(=O)NC1=C(NC2CCS(=O)(=O)C2)C(=O)c2ccccc2C1=O (centres undefined),i,i,i,i,i,i
COC1=C(Nc2ccc(O)cc2)C(=O)c2ccccc2C1=O,?,35µM,?,13µM,?,i
Cc1ccc2oc(-c3ccccc3C(=O)O)cc(=O)c2c1,i,i,i,i,i,i
CCCCNc1c2c3c(cccc3n(C)c1=O)C(=O)c1ccccc1-2,i,i,i,i,i,14.1µM
CCN1C(=O)/C(=C/c2ccc(C)o2)N(C)C1=S,i,i,i,22µM,?,i
CCCC(=O)N1CCN(c2ccc(NC(=O)c3ccc([N+](=O)[O-])o3)cc2Cl)CC1,i,i,i,13µM,?,i
Cc1oc(=O)c(NC(=O)c2ccccc2)cc1C(=O)c1ccccc1,i,i,i,25.1µM,?,i
Cc1ccc(NC(=O)c2c(NC(=O)C(F)(F)F)sc3c2CCCCC3)cc1,?,i,i,14.1µM,i,nt
CCOC(=O)CSc1nc(N)c(C(=O)Nc2ccc(N(C)C)cc2)s1,?,i,i,15.8µM,i,i
Cc1ccc(/C=C2/NC(=O)N(c3ccccc3)C2=O)o1,i,i,i,25.1µM,?,i
Cc1ccc(S(=O)(=O)O/N=C2\CCCc3ccccc32)cc1,i,i,i,i,i,i
CC1CCCCC1NC(=S)Nc1cccc(S(=O)(=O)N(C)C)c1 (centres undefined),i,i,i,i,i,i
COc1ccc(Nc2nnc(SC(C(=O)Nc3cc(C)ccc3C)c3ccccc3)s2)cc1 (centres undefined),?,i,i,i,?,i
COc1ccc(NC(=S)N(CCc2c(C)[nH]c3ccccc23)Cc2ccco2)cc1,14µM[quencher],i,i,?,i,i
N#Cc1c(N)oc(-c2ccco2)c1-c1ccco1,?,i,i,14µM,i,i
N#CC1=C(N)N(c2ccc(F)cc2)C2=C(C1c1ccc(O)cc1)S(=O)(=O)CC2 (centres undefined),?,?,45µM[fluorescent],16µM,?,i
O=C(/C=C/c1cccc(Cl)c1)Nc1ncccn1,i,i,i,i,i,i
Oc1ccc(/C=N/Nc2nc(N3CCCCCC3)nc(N3CCCCCC3)n2)c(O)c1,10µM[quencher],i,i,?,i,i
Cc1nn(-c2ccccc2)c(C)c1/C=N\N1CCN(c2ccc(Cl)cc2)CC1,?,i,i,8.9µM,i,i
c1ccc(CNc2ncnc3ccc(-c4ccoc4)cc23)cc1,nt,nt,nt,nt,nt,i
CN1CCc2c(n(CC(O)CNCc3ccccc3)c3ccccc23)C1=O (centres undefined),i,i,i,i,i,i
Cc1cc(C)nc(NS(=O)(=O)c2ccc(Br)s2)c1,i,i,i,i,i,i
CN(C)C=Nc1ccccc1C1C=NNC1=O (centres undefined),i,i,i,11µM,i,i
CCCCOc1ccc(C(=O)Nc2ccc(N3CCN(C(=O)C(C)C)CC3)cc2)cc1,i,i,i,2µM,i,i
O=C1C(Cl)=C(Nc2ccc(O)cc2)C(=O)c2ccccc21,2µM[quencher],i,i,2µM,3.5µM,i
SMILES,Tau fluor cs,TRb-SRC2 inh,TR SRC2 fluor cs,Tau fibril ThT,Tau fibril FP,GoLoco inh red
Cc1oc(=O)c(NC(=O)c2ccc(Cl)cc2)cc1C(=O)c1ccccc1,i,nt,nt,17.8µM,?,i
O=C(Nc1ccc(S(=O)(=O)N(Cc2ccccc2)c2ccccc2)cc1)c1ccc(F)cc1,?,i,i,i,10µM,nt
O=C1CC(N2CCC(Cc3ccccc3)CC2)C(=O)N1CCc1ccccc1 (centres undefined),i,i,i,i,i,i
COc1ccc(Nc2cc(C(=O)NCCCN3CCN(C)CC3)c3ccccc3n2)cc1,i,i,i,?,i,i
CNC(=S)N(CCc1c(C)[nH]c2ccccc12)Cc1ccco1,i,i,i,i,i,i
Cc1cccc(C)c1NC(=O)CSc1nnc(-c2ccco2)c(-c2ccco2)n1,?,i,?,25µM,?,i
CCN(Cc1ccccc1)S(=O)(=O)c1ccc2[nH]c3c(c2c1)CCCCC3,7.94µM[quencher],i,i,i,i,nt
CCOc1ccccc1/C=N/NC(=O)Cc1csc(Nc2cccc(C(F)(F)F)c2)n1,20µM[quencher],i,i,i,i,i
CCN(C(=O)c1cc(S(=O)(=O)N2CCOCC2)cn1C)c1ccc(OC)cc1,i,i,i,i,i,nt
COc1ccc(S(=O)(=O)N(CC(=O)NCCCN(C)C)c2ccc(C)cc2)cc1OC,i,i,i,i,?,nt
CCCSc1ncc(Cl)c(C(=O)N(Cc2ccc(N(C)C)cc2)C2CCS(=O)(=O)C2)n1 (centres undefined),?,i,4.47µM[quencher],?,i,nt
CCc1cccc(CC)c1NC(=O)CSc1nc2ccc(N3C(=O)C4C(C3=O)[C@H]3C=C[C@@H]4C3)cc2s1 (some centres undefined),i,i,i,i,i,2µM
Cc1ccc(S(=O)(=O)N(C(=O)c2ccncc2)c2ccc(OC(=O)c3ccncc3)c3ccccc23)cc1,?,i,i,25µM,?,i
O=c1c2c(nc3cc(-c4ccccc4Cl)[nH]n13)CCS2,i,i,i,?,?,i
O=C(COC(=O)c1ccccc1NS(=O)(=O)c1cccs1)NC1CCCCC1,i,i,112µM[quencher],i,i,i
COc1ccc(N=C(NN)c2ccc3ccccc3n2)cc1,i,i,i,16µM,i,i
COc1cccc(Nc2ncnc3c2cnn3-c2cccc(C)c2)c1,?,i,i,i,?,i
COc1ccc(C(=O)NNC2CC(=O)N(Cc3ccccc3)C2=O)cc1OC (centres undefined),i,i,i,i,i,i
O=Cc1c(-[n+]2ccccc2)nc([O-])n1-c1ccccc1,i,i,i,i,i,i
COc1cc(-n2nnnc2SC)c(OC)cc1Cl,i,i,i,i,i,i
CC1=C(c2ccc(Cl)cc2)S(=O)(=O)N=C1N1CCC(C(=O)NCCc2ccco2)CC1,i,i,i,i,i,nt
CCCCCCCCC[n+]1cccc2c3ccccc3ccc21,i,i,i,i,i,i
C=C1CCC(OC(C)=O)/C(C)=C/CC2[C@H]1CC2(C)C (some centres undefined),i,i,i,i,i,i
Cc1ccccc1Oc1cc(-n2ncc(Cl)c(Cl)c2=O)ncn1,i,i,i,10µM,?,i
CCOC(=O)C1=C(Cc2ccc(C)cc2)C(=O)c2ccccc2C1=O,?,i,i,15.8µM,35.5µM,i
O=S(=O)(NCCNS(=O)(=O)c1cccs1)c1cccs1,i,i,i,i,i,i
